From PubChem BioAssay (NCATS) come the findings set out here.

For test [1], the target named is Lysosomal acid glucosylceramidase (Homo sapiens) (UniProt P04062). Description: Glucocerebrosidase-p2 (AID 348; in the data active = potency below about 10 µM; also: potency is read from the fitted curve at half-maximal effect). As to conditions: purified GBA, blue fluorogenic substrate, 40 min. Put shortly:
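Normal human glucocerebrosidase (0.2 nM) with blue fluorogenic substrate (80 uM final) in citrate/phosphate pH 5.9 with 10mM sodium taurocholate, 0.01% tween-20; 40 min RT, NaOH/glycine stop; fluorescence Ex 365/Em 440; AC50 from a titration from 0.6 nM upwards.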

The nature of test [2]: AP1 Signaling Pathway (AID 357; active = well fitted curve in either direction with a large enough effect, not every such curve was filed as active;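 also: ME-180 reporter cells stimulated with EGF at its EC50 level; % is scaled to controls: 0 for no effect and ±100 for the full control effect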). As to conditions: ME-180 AP-1-bla reporter, EGF-induced, beta-lactamase ratio, 5 h; at 7.69 µM (top of the series) unless noted. Put shortly:
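In this screen, ME-180 cells in Opti-MEM with 0.5% dialyzed FBS received EC50 EGF and compound titrations for 5 h. AP-1 reporter beta-lactamase was detected via CCF4 ratio, giving AC50 for positive and negative modulators.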

The target in test [3] is Cytochrome P450 1A2 (Homo sapiens) (UniProt P05177). Description: p450-cyp1a2 (AID 410; calls by dose curve; also: potency is read from the fitted curve at half-maximal effect). As to conditions: recombinant CYP1A2, luciferin-ME demethylation, luminescence; series mostly up to 57 µM. In outline:
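20nM CYP1A2, 100uM Luciferin-ME (=Km), 100mM KPO4; cpd 10 min RT; +NADPH regen, 60 min RT; stop/detect 20 min; luminescence. Normalized to furafylline 57 uM = full inhibition.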

A short description of test [4]: NFAT Signaling Pathway (AID 444; active = well fitted curve in either direction with a large enough effect, not every such curve was filed as active;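 also: carbachol stimulus at about its EC50 of 1 µM final; % is scaled to controls: 0 for no effect and ±100 for the full control effect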). As to conditions: Jurkat NFAT-bla M1, carbachol, beta-lactamase ratio, 5 h; at 7.69 µM (top of the series) unless noted. Put shortly: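 Read-out: CCF4 FRET ratio (460 nm/530 nm) after 1 h RT dye loading, used for %activity and AC50 from titration series. Cells: Jurkat NFAT-β-lactamase/M1 line, treated with compound plus 1 uM carbachol for 5 h, 37 °C.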

The nature of test [5]: Stat Signaling Pathway (AID 446; active = well fitted curve in either direction with a large enough effect, not every such curve was filed as active;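 also: ME-180 cervical cancer cells given 40 pM IL-6 alongside compound; SIE-controlled beta-lactamase reporter measured as 460/530 nm FRET emission ratio; % is scaled to controls: 0 for no effect and ±100 for the full control effect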). As to conditions: ME-180 (cervical carcinoma) SIE beta-lactamase reporter, IL-6 stimulated, 5 h; at 7.69 µM (top of the series) unless noted. In outline:
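Emission at 460 and 530 nm (excitation 405 nm) reports SIE-controlled beta-lactamase in ME-180 cells. Cells received compound with 40 pM IL-6 for 5 hrs at 37 C; data scaled between 300 pM IL-6 and 125 nM JAK-inhibitor controls.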

The target in test [6] is Glucocorticoid receptor (Homo sapiens) (UniProt P04150). Nature of the test: GR-GFP Redistribution (AID 450;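 active = compounds whose dose series gives a full or clear partial fitted curve of increased nuclear translocation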; also: potency is read from the fitted curve at half-maximal effect). Particulars: U2OS GR-GFP nuclear translocation, laser cytometry, 2 h.
Chain of Glucocorticoid receptor (Homo sapiens) (P04150 whole entry, looked up): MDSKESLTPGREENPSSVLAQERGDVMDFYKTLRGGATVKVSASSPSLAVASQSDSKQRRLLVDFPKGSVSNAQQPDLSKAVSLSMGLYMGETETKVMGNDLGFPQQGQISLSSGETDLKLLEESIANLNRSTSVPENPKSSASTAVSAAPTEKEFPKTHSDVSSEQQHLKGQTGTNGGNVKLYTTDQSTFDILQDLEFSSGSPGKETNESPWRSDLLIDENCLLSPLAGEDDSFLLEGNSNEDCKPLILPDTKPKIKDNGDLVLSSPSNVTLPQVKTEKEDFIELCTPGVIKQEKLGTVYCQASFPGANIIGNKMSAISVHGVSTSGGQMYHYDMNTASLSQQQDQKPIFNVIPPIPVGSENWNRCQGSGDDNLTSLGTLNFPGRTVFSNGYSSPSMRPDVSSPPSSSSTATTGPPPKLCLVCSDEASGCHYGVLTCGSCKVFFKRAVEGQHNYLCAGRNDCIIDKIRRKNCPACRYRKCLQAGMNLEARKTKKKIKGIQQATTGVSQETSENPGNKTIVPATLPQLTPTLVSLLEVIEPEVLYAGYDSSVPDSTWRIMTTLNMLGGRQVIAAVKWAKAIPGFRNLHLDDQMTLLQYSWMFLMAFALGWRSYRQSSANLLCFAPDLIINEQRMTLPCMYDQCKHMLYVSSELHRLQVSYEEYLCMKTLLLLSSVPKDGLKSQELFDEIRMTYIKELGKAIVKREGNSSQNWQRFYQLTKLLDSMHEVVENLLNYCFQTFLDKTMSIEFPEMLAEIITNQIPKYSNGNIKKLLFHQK
Test [7] shares this target. Description: GR-EFC Redistribution (AID 451; calls by dose curve; also: potency is read from the fitted curve at half-maximal effect). As to conditions: CHO-K1 GR-EFC translocation, beta-gal luminescence, 2 h. Put shortly:
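Translocation of GR-ED fusion to nuclear EA restores b-gal, read by luminescence after 1 h room-temperature detection. Engineered CHO-K1 biosensor cells, 1,000/well, exposed 2 h at 37 C to titrations up to 46 uM final.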

For test [8], the target named is Mitogen-activated protein kinase 10 (Mus musculus) (UniProt Q61831). Description: JNK3 AlphaScreen Assay (AID 530; active = well fitted curve in either direction with a large enough effect, not every such curve was filed as active;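 also: kinase came from lysate of stimulated human HepG2 cells; signal reports phosphorylation of biotinylated GST-cJun 1-79 at Ser73 with 10 µM ATP; % is scaled to controls: 0 for no effect and ±100 for the full control effect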). Particulars: JNK3 lysate, c-Jun phosphorylation; series mostly up to 57.1 µM. In outline:
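Kinase buffer: 20 mM Tris-HCl pH 7.6, 10 mM MgCl2, 1 mM DTT, 0.1 mM Na3VO4, 0.01% Tween-20; ATP 10 uM. Substrate biotin-GST-cJun(1-79), enzyme from activated HepG2 lysates. Detection by Ser73 phospho-antibody AlphaScreen.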

In test [9] the target is 3',5'-cyclic-AMP phosphodiesterase 4B (Homo sapiens) (UniProt Q07343). Description: qHTS Assay for Inhibitors of PDE-IV (AID 607; active = well fitted activation curve with a large enough effect in the main read-out, with a control signal flat, not every such curve was filed as active; also: % of control where 0% means no effect). Particulars: HEK293 ACTOne CNG channel cells, membrane potential fluorescence; series mostly up to 22.9 µM. In outline: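 The readout is membrane depolarisation from a cAMP-sensing CNG channel, detected with a potential dye at ex 535/em 590. Cells were HEK293-derived (endogenous PDE-IV) at 1000 cells/well, titrated up to 22.9 uM final.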
Chain of 3',5'-cyclic-AMP phosphodiesterase 4B (Homo sapiens) (Q07343 whole entry, looked up): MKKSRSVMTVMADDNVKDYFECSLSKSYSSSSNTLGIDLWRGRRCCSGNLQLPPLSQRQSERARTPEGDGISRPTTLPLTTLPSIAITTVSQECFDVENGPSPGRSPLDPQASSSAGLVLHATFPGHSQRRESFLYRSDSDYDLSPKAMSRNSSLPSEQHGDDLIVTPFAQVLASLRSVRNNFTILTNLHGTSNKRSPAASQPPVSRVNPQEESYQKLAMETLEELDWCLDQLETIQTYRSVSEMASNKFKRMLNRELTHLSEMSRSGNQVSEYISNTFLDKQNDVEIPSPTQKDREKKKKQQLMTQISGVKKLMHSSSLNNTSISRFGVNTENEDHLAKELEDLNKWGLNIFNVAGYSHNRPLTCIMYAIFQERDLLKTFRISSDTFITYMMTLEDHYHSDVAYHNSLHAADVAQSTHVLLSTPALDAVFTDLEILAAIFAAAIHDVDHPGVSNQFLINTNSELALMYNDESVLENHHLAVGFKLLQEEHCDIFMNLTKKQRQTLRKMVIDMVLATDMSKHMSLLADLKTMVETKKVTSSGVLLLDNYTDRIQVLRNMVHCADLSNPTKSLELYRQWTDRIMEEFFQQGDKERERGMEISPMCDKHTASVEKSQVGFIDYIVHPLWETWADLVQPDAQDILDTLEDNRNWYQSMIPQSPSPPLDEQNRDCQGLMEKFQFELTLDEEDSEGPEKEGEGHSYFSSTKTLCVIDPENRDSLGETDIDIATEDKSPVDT
Background: qHTS replaces the single test concentration by a dilution series.

Test [10] concerns the target Cytochrome P450 3A4 (Homo sapiens) (UniProt P08684). Nature of the test: qHTS Assay for Activators of Cytochrome P450 3A4 (AID 885). Also: nearly all actives have a fitted effect of over 65% in size. Particulars: recombinant CYP3A4, Luciferin-PPXE luminescence, 60 min; series mostly up to 57.1 µM. Put shortly: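 Activators are scored by enhanced luminescence from CYP3A4 conversion of luciferin-PPXE (25uM, equal to KM) to luciferin, after 60 min at RT with an NADPH-regenerating system.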

Test [11] addresses Dual specificity protein kinase CLK4 (Homo sapiens) (UniProt Q9HAZ1). Description: qHTS Assay for Inhibitors of CDC-like Kinase 4 (Kinase-Glo Assay) (AID 1770). Also: % is scaled to controls: 0 for no effect and ±100 for the full control effect; nearly all actives have a fitted effect of over 65% in size. As to conditions: recombinant Clk4, Kinase-Glo ATP depletion luminescence; series mostly up to 66.7 µM. In outline:
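Inhibition was judged from remaining ATP, measured by Ultra-Glo luciferase bioluminescence after Clk4 (25 nM) had acted on RS peptide at 1 uM ATP for 4.5 hours, room temperature.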

Test [12] shares this target. Description: qHTS Assay for Inhibitors of CDC-like Kinase 4 (ADP-Glo Assay) (AID 1771). Also: % is scaled to controls: 0 for no effect and ±100 for the full control effect; nearly all actives have a fitted effect of over 70% in size. As to conditions: recombinant CLK4, ADP-Glo luminescence; series mostly up to 80 µM. In outline: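 25 nM Clk4, 100 uM RS peptide, 1 uM ATP (final); 2 mM MgCl2, 0.5 mM EGTA, 2.5 mM DTT, 0.01% Triton X-100; 1 hr RT. ADP-Glo readout: ATP depletion 45 min, conversion/luciferase 30 min, luminescence.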

For test [13] the target is unchanged. Description: qHTS Assay for Inhibitors of CDC-like Kinase 4 (ADP-FP Assay) (AID 1795).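 Also: recombinant human CLK4 phosphorylating RS repeat peptide at 1 µM ATP; % is scaled to controls: 0 for no effect and ±100 for the full control effect; nearly all actives have a fitted effect of over 60% in size.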 As to conditions: Transcreener ADP fluorescence polarization; series mostly up to 50 µM. In outline:
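Inhibition of ADP formation by 6.25 nM Clk4 is measured using 1 uM ATP and 100 uM RS repeat peptide over one hour. Produced ADP displaces a fluorescent tracer from antibody, lowering polarization.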

Test [14] concerns the target Ubiquitin carboxyl-terminal hydrolase 1 (Homo sapiens) (UniProt O94782). Description: Inhibitors of USP1/UAF1: Pilot qHTS (AID 504865).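 Also: rhodamine fluorescence freed from ubiquitin-rhodamine substrate followed over time; top concentration of the series differs between compounds; % is scaled to controls: 0 for no effect and ±100 for the full control effect; nearly all actives have a fitted effect of over 35% in size.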 As to conditions: purified USP1/UAF1, Ub-rhodamine cleavage fluorescence; series mostly up to 54.9 µM. In outline:
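Kinetic fluorescence assay: 1nM USP1/UAF1, 15 min compound preincubation, then 150nM Ub-Rho; 480/540 nm.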

The nature of test [15]: Primary qHTS for small molecule stabilizers of the endoplasmic reticulum resident proteome: Secreted ER Calcium Modulated Protein (SERCaMP) assay (AID 1508630). Also: % is scaled to controls: 0 for no effect and ±100 for the full control effect. Particulars: SH-SY5Y GLuc-SERCaMP (Gaussia luciferase released on ER calcium loss) secretion, thapsigargin, luminescence; series mostly up to 38.4 µM. Put shortly:
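The SH-SY5Y reporter protocol was run at 3 concentrations up to 38.3 uM (primary) or 11 concentrations (follow-up): 16 h compound, 100 nM thapsigargin for 4 h, then extracellular luciferase luminescence.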

Test [16] deals with Cytochrome P450 3A4 (Homo sapiens) (UniProt P08684). Nature of the test: qHTS Assay for Inhibitors and Substrates of Cytochrome P450 3A4 (AID 884). Also: potency is read from the fitted curve at half-maximal effect; nearly all actives have a fitted effect of over 50% in size. Particulars: recombinant CYP3A4, Luciferin-PPXE luminescence; series mostly up to 57.1 µM. In outline:
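Luminescent readout of luciferin produced by CYP3A4 (20 nM) dealkylation of Luciferin-PPXE, 25 uM (its KM). NADPH-driven reaction ran 60 min at RT after 10 min compound preincubation; data scaled to 57 uM ketoconazole as 100% inhibition.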

Test [17] addresses Cytochrome P450 2D6 (Homo sapiens) (UniProt P10635). Description: qHTS Assay for Inhibitors and Substrates of Cytochrome P450 2D6 (AID 891). Also: potency is read from the fitted curve at half-maximal effect; nearly all actives have a fitted effect of over 60% in size. As to conditions: recombinant CYP2D6, luciferin-ME EGE luminescence; series mostly up to 57.1 µM. In outline:
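Luminescent read-out of luciferin formed by 5 nM human CYP2D6 demethylating 30 uM Luciferin-ME EGE (Km level) over 60 min at room temperature after NADPH regeneration addition. Data normalized to full inhibition by 1.43 uM quinidine.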

Test [18] concerns the target Cytochrome P450 2C19 (Homo sapiens) (UniProt P33261). Nature of the test: qHTS Assay for Inhibitors and Substrates of Cytochrome P450 2C19 (AID 899). Also: potency is read from the fitted curve at half-maximal effect; nearly all actives have a fitted effect of over 60% in size. As to conditions: recombinant CYP2C19, luciferin-H EGE luminescence; series mostly up to 57.1 µM. In outline: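 Luminescence readout of luciferin formed from 10uM Luciferin-H EGE (KM level) by 5 nM CYP2C19 in 50mM KPO4. 60 min NADPH-driven reaction at 37C after 10 min compound preincubation; data scaled to 57uM ketoconazole inhibition.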

Values without a mark were called inactive. Results filed as inconclusive are left out. Active and inactive are the calls of the source. Unless noted, calls follow the shape of the dose curve; as a rule, active = well fitted curve in the direction sought with a large enough effect; inconclusive = small, poorly fitted or top-dose-only effect, or another doubt; inactive = no such curve, though single readings can be large; an effect the other way counts as inactive or inconclusive.

Chain of Lysosomal acid glucosylceramidase (Homo sapiens) (P04062 whole entry, looked up): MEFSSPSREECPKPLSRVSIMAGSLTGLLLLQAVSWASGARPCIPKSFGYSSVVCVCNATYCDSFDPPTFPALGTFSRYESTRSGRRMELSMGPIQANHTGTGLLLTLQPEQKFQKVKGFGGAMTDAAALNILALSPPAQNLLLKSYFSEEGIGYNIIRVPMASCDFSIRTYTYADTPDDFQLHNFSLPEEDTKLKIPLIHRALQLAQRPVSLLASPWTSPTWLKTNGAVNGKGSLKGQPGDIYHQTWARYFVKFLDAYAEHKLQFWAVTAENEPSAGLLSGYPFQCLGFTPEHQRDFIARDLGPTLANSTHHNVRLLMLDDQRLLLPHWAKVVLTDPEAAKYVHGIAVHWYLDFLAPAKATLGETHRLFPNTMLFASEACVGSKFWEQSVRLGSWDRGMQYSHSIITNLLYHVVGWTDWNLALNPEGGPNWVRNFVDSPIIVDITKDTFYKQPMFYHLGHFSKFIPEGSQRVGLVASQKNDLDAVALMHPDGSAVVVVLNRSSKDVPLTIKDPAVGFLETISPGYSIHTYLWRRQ
Chain of Ubiquitin carboxyl-terminal hydrolase 1 (Homo sapiens) (O94782 whole entry, looked up): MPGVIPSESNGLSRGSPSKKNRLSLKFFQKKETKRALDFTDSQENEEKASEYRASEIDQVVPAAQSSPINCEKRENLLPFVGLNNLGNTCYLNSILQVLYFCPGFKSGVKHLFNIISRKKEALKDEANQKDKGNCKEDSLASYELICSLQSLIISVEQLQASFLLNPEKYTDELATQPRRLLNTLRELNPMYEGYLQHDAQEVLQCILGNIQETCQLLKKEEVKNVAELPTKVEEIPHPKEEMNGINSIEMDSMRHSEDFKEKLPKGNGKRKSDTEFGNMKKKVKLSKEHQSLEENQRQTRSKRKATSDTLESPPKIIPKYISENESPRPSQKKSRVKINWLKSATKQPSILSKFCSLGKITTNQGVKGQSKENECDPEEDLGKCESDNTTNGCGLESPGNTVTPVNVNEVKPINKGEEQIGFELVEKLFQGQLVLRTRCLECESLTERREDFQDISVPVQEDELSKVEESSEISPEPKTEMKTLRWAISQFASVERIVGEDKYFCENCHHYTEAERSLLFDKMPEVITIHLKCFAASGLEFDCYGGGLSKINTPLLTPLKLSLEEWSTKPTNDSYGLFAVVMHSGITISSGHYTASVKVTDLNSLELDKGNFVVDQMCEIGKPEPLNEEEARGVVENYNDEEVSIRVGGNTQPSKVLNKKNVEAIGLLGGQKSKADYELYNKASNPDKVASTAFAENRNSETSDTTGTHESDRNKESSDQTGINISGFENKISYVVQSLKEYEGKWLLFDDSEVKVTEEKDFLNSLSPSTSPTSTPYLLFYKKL
Chain of Cytochrome P450 1A2 (Homo sapiens) (P05177 whole entry, looked up): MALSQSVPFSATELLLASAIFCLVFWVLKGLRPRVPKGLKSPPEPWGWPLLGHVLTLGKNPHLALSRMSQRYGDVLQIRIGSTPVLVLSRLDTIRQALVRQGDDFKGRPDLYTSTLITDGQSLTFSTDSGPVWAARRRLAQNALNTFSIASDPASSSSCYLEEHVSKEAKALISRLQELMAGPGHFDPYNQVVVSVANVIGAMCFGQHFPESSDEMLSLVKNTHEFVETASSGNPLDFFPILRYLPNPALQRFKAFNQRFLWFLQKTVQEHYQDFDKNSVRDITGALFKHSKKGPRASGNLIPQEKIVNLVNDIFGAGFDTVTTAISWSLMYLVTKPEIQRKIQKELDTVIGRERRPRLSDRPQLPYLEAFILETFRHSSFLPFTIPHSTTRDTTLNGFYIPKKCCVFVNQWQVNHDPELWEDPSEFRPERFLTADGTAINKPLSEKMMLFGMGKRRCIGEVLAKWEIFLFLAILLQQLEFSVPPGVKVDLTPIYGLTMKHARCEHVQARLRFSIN
Chain of Cytochrome P450 3A4 (Homo sapiens) (P08684 whole entry, looked up): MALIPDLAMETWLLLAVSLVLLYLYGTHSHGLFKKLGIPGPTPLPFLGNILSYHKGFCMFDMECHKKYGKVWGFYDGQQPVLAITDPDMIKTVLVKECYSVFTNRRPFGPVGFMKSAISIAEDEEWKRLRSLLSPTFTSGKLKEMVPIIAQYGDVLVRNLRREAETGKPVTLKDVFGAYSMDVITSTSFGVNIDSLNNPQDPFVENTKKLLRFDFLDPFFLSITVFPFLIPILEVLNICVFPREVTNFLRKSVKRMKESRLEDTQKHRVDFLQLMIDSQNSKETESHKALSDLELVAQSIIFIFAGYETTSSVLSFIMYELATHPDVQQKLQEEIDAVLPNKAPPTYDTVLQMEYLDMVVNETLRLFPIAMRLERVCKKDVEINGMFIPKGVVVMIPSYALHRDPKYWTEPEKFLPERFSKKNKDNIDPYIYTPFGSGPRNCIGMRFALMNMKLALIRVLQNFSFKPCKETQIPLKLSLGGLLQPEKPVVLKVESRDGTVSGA
Chain of Dual specificity protein kinase CLK4 (Homo sapiens) (Q9HAZ1 whole entry, looked up): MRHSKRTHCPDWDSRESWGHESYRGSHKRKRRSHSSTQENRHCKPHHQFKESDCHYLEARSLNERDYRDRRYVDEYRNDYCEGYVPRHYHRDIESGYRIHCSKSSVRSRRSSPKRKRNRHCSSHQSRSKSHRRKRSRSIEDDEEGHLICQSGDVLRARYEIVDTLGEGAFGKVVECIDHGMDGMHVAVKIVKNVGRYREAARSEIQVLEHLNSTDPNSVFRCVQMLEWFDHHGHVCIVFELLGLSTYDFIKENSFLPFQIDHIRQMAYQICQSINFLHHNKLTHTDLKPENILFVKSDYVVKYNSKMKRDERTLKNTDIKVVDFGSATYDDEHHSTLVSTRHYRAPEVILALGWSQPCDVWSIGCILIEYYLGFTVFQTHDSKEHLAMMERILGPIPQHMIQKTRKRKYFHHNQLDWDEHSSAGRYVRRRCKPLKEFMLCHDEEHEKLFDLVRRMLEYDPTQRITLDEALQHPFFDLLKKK
Chain of Cytochrome P450 2D6 (Homo sapiens) (P10635 whole entry, looked up): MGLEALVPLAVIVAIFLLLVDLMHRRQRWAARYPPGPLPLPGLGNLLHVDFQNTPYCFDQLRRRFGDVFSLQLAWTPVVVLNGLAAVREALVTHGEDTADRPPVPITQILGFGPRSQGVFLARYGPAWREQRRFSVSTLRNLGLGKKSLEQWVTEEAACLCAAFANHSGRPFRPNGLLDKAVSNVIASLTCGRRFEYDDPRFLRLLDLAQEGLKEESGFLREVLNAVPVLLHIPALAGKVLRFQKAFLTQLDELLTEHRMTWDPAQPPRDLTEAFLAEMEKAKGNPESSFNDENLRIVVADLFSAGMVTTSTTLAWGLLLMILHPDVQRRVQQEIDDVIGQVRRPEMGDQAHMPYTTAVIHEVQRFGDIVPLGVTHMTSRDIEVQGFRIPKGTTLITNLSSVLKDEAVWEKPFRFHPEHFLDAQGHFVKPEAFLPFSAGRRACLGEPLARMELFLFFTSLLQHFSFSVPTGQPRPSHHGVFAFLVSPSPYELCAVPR

Regarding `O=c1c(-c2cccc(Cl)c2)nc2cncnc2n1C1CC1`, the Potency in [1] was > 11.4 µM; in test [3], 0.631 µM (active); in test [6] it was > 9.22 µM; in test [7] it was > 46 µM. For the same compound, the activity change, negative = inhibition in test [2] is -20.9%; in test [4] it was -7.65%. In addition, the activity, negative = inhibition in test [5] was -4.14%. Further, the Potency entry in [8], in [9], in [10], in [11], in test [12] and in [13] was “inactive” throughout. In [14], the Potency result is “inactive”. In test [15], the result was inactive.
Consider `COc1ccc(-n2c(=O)c(C)nc3cnc(N4CCOCC4)nc32)cc1`, for which the Potency in test [1] was > 11.4 µM; in test [3], 12.6 µM (active); in test [6], > 9.22 µM; in test [7], > 46 µM. Besides, the activity change, negative = inhibition in test [2] was -10.2%; in test [4], 3.24%. The activity, negative = inhibition in test [5] was -6.68%. Besides, the Potency result in [8], in [9], in test [10], in test [11], in test [12] and in test [13] was “inactive” throughout. Moreover, the Potency entry in [14] is “inactive”. The result in [15] was inactive.
Consider `COc1ccc(CNc2ncncc2-c2ccccc2C(F)(F)F)c(OC)c1`, for which the Potency in test [1] is > 11.4 µM; in test [3], 15.8 µM (active); in [6] it was > 46 µM; in test [7], > 46 µM; in test [16], 0.316 µM (active); in test [17] it was 0.398 µM (active). For the same compound, the Potency in test [18] was 1.58 µM (active). Besides, the values for the activity change, negative = inhibition in test [2] and in test [4] were -23.4% and -7.18%, respectively. The activity, negative = inhibition in [5] is 2.4%. The Potency entry in [8], in [9], in [10], in [11], in test [12] and in test [13] was “inactive” each time. In test [14], the Potency entry is “inactive”. In test [15], the result was inactive.
As for `Cc1cnc(CNc2ccnc(-c3ccoc3)n2)cn1`, the Potency was > 11.4 µM in [1], 12.6 µM (active) in test [3], > 46 µM in [6] and > 46 µM in test [7]. Further, the activity change, negative = inhibition is 16.3% in test [2] and -4.07% in [4]. Besides, the activity, negative = inhibition in test [5] is 7.07%. Also, the Potency result in [8], in test [9], in [10], in test [11], in test [12] and in test [13] was “inactive” in each case. Besides, the Potency entry in [14] was “inactive”. The result in test [15] was inactive.
As for `COc1cccc(Cn2c(=O)c(CCc3ccccc3)nc3cncnc32)c1`, the Potency was > 11.4 µM in test [1]; 12.6 µM (active) in [3]; > 9.22 µM in [6]; > 46 µM in [7]; 2.51 µM (active) in [16]. Also, the activity change, negative = inhibition in [2] is -12.1%; in test [4] it was -7.87%. Moreover, the activity, negative = inhibition in test [5] is -9.09%. In addition, the Potency result in test [8], in [9], in test [10], in test [11], in test [12] and in test [13] was “inactive” in each case. Further, the Potency entry in test [14] is “inactive”. The result in [15] was inactive.
